Experimental data published in PubChem BioAssay (EPA / NIEHS).
Records with an inconclusive call do not appear. Activity calls are given as the source filed them. Rule for the calls, unless noted: active = hit-call score of the fitted dose curve at least 0.9, where 1 is the maximum; inconclusive = response in the unintended direction; inactive = score below 0.9.

Columns and labels:
[1] = TOX21_p53_BLA_p2_viability: Viability Assessment in the Tox21 HCT-116 p53 Agonism Beta-lactamase Assay, Phase 2 (AID 2283591);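 note: compound exposure lasted 16 h at 37 °C; actives lower the ATP signal meaning cytotoxicity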
How it was run: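 HCT-116 p53-bla cells (4000/well) rested 5 h at 37C, then received compounds in DMSO (217-fold dilution) for 16 h at 37C, 5% CO2. After the CCF4 read, CellTiter-Glo was added; ATP luminescence was read after 30 min at room temperature.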

[2] = molecular target: Cellular tumor antigen p53 (Homo sapiens) (UniProt P04637); test: TOX21_p53_BLA_p2_ratio: Tox21 HCT-116 p53 Agonism Beta-lactamase Assay, Ratio, Phase 2 (AID 2283592)
How it was run: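 Human colon HCT116 cells with an inducible p53 beta-lactamase reporter are exposed to test chemicals for 16 h at 37C. Reporter induction is read as the 460/530 nm emission ratio after CCF4-AM loading, normalized to DMSO.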

[3] = molecular target: Cellular tumor antigen p53 (Homo sapiens) (UniProt P04637); test: TOX21_p53_BLA_p3_ratio: Tox21 HCT-116 p53 Agonism Beta-lactamase Assay, Ratio, Phase 3 (AID 2283596)
How it was run: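 HCT116 p53-bla cells (4000/well) given compound in DMSO (217-fold dilution) after 5 h, incubated 16 h at 37C. CCF4-AM substrate 2 h at room temperature; 460/530 nm emission ratio, gain fitted against DMSO.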

[4] = TOX21_p53_BLA_p5_viability: Viability Assessment in the Tox21 HCT-116 p53 Agonism Beta-lactamase Assay, Phase 5 (AID 2283600)
How it was run: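 Seeded cells (4000/well) settle 5 h before compound addition. Plates then incubate 16 h at 37C, receive FRET substrate for 2 h, and finally CellTiter-Glo, with luminescence measured after a 30 min room-temperature incubation.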

[5] = molecular target: Cellular tumor antigen p53 (Homo sapiens) (UniProt P04637); test: TOX21_p53_BLA_p4_ratio: Tox21 HCT-116 p53 Agonism Beta-lactamase Assay, Ratio, Phase 4 (AID 2283601)
How it was run: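 HCT116 cells carrying an inducible beta-lactamase reporter were plated at 4000 cells/well, rested 5 h, then exposed to compounds in DMSO (217-fold dilution) for 16 h at 37C. CCF4-AM substrate was loaded 2 h at room temperature; 460/530 nm emission ratio scored gain-of-signal versus DMSO.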

[6] = molecular target: Cellular tumor antigen p53 (Homo sapiens) (UniProt P04637); test: TOX21_p53_BLA_p5_ratio: Tox21 HCT-116 p53 Agonism Beta-lactamase Assay, Ratio, Phase 5 (AID 2283599)
How it was run: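 HCT-116 cells carrying a p53-inducible beta-lactamase reporter were seeded at 4000 cells/well and dosed after 5 h with compound in DMSO (217-fold dilution). After 16 h at 37C, CCF4-AM substrate was added for 2 h, and the 460/530 nm emission ratio was scored as gain-of-signal versus DMSO.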

[7] = CCTE_Harrill_HTTr_Viability_MCF7: CCTE's 6-hour Cell Viability Assessment for the High-Throughput Transcriptomics (HTTr) Platform, in MCF-7 cells cultured in DMEM + 10% fetal bovine serum, Harrill Lab (AID 2284010; active = hit-call score of the fitted dose curve at least 0.9, where 1 is the maximum; inactive = score below 0.9)
How it was run: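 Membrane integrity was scored by high-content imaging of propidium iodide dye exclusion after a 6 h exposure across an eight-point dilution series. Data were fitted bidirectionally relative to DMSO as negative control and baseline.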

[8] = CCTE_Harrill_HTTr_Apoptosis_MCF7: CCTE's 6-hour Apoptosis Assessment for the High-Throughput Transcriptomics (HTTr) Platform, in MCF-7 cells cultured in DMEM + 10% fetal bovine serum, Harrill Lab (AID 2284011; active = hit-call score of the fitted dose curve at least 0.9, where 1 is the maximum; inactive = score below 0.9)
How it was run: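 Apoptosis in MCF-7 cells grown in DMEM with 10% fetal bovine serum was scored after a six hour exposure by high content imaging of caspase-3/7 activation (CellEvent Caspase 3/7 Green), with DMSO serving as negative control and baseline.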

[9] = CCTE_Harrill_HTTr_CellCount_MCF7: CCTE's Cell Proliferation Assessment for the High-Throughput Transcriptomics (HTTr) Platform, Harrill Lab (AID 2284012);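 note: cells exposed to compound for six hours; intended direction is loss of nuclei count meaning fewer cells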
How it was run: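 MCF-7 cells were exposed for 6 h to an eight-point dilution series; Hoechst-labeled nuclei were counted by high content imaging. Curves were fitted bidirectionally against DMSO as negative control and baseline, with signal loss indicating reduced cell count.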

[10] = TOX21_p53_BLA_p4_viability: Viability Assessment in the Tox21 HCT-116 p53 Agonism Beta-lactamase Assay, Phase 4 (AID 2283597);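 note: hits lower the luminescence signal meaning cytotoxicity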
How it was run: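 Luminescent ATP readout (CellTiter-Glo, 30 min, room temperature) in the same wells as the p53 bla ratio. HCT116 cells were treated for 16 h at 37C with DMSO-dissolved compounds.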

[11] = ACEA_ER_AUC_viability: ACEA Biosciences xCELLigence Real-Time Cell Analysis on Estrogen Receptor Agonism for Viability (AID 2283782);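 note: continuous compound exposure with impedance area under curve over 80 h; hit means loss of impedance signal meaning reduced cell growth or viability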
How it was run: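 T-47D human breast cells in phenol red-free RPMI1640 with 10% charcoal-stripped FBS were dosed with an 8-point 1:4 dilution series from 100 uM top final concentration, in duplicate. Impedance-based growth was followed for 80 h; AUC analysed versus DMSO.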

Measured: AC50

Cellular tumor antigen p53 (Homo sapiens), sequence (P04637 whole entry, looked up): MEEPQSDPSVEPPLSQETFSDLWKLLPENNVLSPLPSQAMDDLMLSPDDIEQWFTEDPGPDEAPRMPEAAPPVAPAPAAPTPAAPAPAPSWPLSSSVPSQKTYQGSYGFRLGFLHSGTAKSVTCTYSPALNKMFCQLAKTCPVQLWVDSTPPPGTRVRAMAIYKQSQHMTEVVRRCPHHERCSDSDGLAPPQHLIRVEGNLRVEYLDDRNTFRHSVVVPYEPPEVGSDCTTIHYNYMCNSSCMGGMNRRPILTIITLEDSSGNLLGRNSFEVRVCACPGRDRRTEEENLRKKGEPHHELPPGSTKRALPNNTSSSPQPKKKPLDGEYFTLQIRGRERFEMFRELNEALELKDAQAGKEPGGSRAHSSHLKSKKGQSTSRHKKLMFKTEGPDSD

C=CCOC(C)=O
inactive: [1] | [2] | [3] | [4] | [5]

Cc1cccc2sc3nncn3c12
inactive: [1] | [2] | [3] | [6] | [5] | [7] | [8] | [9]

CC(C)NCC(O)c1ccc(N)c(C#N)c1 (configuration not stated)
inactive: [1] | [2] | [3] | [6] | [4] | [5]

Clc1cc2c(cc1Cl)Oc1cc(Cl)c(Cl)cc1O2
inactive: [1] | [2] | [10] | [6]

S=C=S
inactive: [1] | [2] | [10] | [6] | [4] | [5]

O=C(O)c1ccccc1C(=O)Nc1cccc2ccccc12
inactive: [1] | [2] | [10] | [6] | [4] | [8]
active: [5] 70.1 µM | [11] 85.4 µM

O=[N+]([O-])CCO
inactive: [1] | [2] | [10] | [4] | [5]

CNC(=O)NC(O)C(Cl)(Cl)Cl (configuration not stated)
inactive: [1] | [2] | [10] | [4] | [5]

CC1=C2[C@H]3OC(=O)[C@@H](C)[C@@H]3CC[C@@]2(C)C=CC1=O
inactive: [1] | [2] | [10] | [6] | [4] | [5]

CCOC(=O)N(C)C(=O)CSP(=S)(OCC)OCC
inactive: [1] | [2] | [10] | [6] | [4] | [5]

COC(=O)[C@@H]1[C@H]2CC[C@@H](C[C@H]1OC(=O)c1ccccc1)N2C
inactive: [1] | [2] | [10] | [6]

CC(Cl)(Cl)[N+](=O)[O-]
inactive: [1] | [2] | [10] | [6] | [5]

NP(N)(=O)NC(=O)c1ccc(F)cc1
inactive: [1] | [2] | [10] | [6] | [4] | [5]

CC(C)(CCl)C(=O)Cl
inactive: [1] | [2] | [10] | [6] | [4]

ClCC(Br)CBr (configuration not stated)
inactive: [1] | [2] | [10] | [4]

CN1[C@@H]2CC[C@H]1CC(O)C2 (some centres not stated)
inactive: [1] | [2] | [10] | [6] | [4] | [5]

CCSC(=O)Cl
inactive: [1] | [2] | [10] | [6] | [4] | [5]

C=CCC1([C@@H](C)CCC)C(=O)NC(=O)NC1=O
inactive: [1] | [2] | [10] | [6] | [4]

CCCCC/C=C\C/C=C\C/C=C\C/C=C\CCCC(=O)NCC(=O)O
inactive: [1] | [2] | [10] | [4] | [5]

CCCN1CCC[C@@H]2Cc3nc(N)ncc3C[C@H]21
inactive: [1] | [2] | [10] | [6]

O=S1(=O)OCCO1
inactive: [1] | [2] | [10] | [6] | [4] | [5]

CC(C)NCC(O)c1ccc([N+](=O)[O-])cc1 (configuration not stated)
inactive: [1] | [2] | [10] | [4] | [5]

c1ccc2c(c1)CCNC2
inactive: [1] | [2] | [10] | [4] | [5]

CCCCNCC(O)c1ccc(O)cc1 (configuration not stated)
inactive: [1] | [2] | [6] | [4]

CCCCCCCCCCCOC(=O)c1ccccc1C(=O)OCCCCCCCCCCC
inactive: [1] | [2] | [10] | [6] | [4] | [5]

CCCC(=O)Cl
inactive: [1] | [2] | [10] | [4]

Oc1cccc[c]1[Hg][Cl]
active: [1] 4.03 µM | [2] 8.58 µM | [10] 4.24 µM | [6] 6.39 µM | [4] 3.94 µM | [5] 8.72 µM

CON(C)C(=O)Nc1ccc(Br)cc1
inactive: [1] | [2] | [10] | [5]

COc1ccc2c(C(=O)c3ccc(Cl)cc3)c(C)n(CC(=O)O)c2c1
inactive: [1] | [2] | [10] | [6] | [4] | [5]

CCN(CC)Cc1nccn1-c1ccc([N+](=O)[O-])cc1C(=O)c1ccccc1Cl
inactive: [1] | [2] | [10] | [6] | [4]

COc1cc(CCN)cc(OC)c1OC
inactive: [1] | [2] | [10] | [6] | [4]

Cc1nnc2n1-c1sc(Br)cc1C(c1ccccc1Cl)=NC2
inactive: [1] | [2] | [10] | [6] | [4] | [5]

O=[N+]([O-])c1cccc(O)c1
inactive: [1] | [2] | [10] | [6] | [4]

CCCSc1cc(OC)c(CCN)cc1OC
active: [2] 26.1 µM | [6] 43.7 µM | [5] 24.4 µM
inactive: [1] | [10] | [4]
